Inconclusive results are not listed. Calls of active or inactive are those of the source. Unless noted, calls come from the whole dose curve; as a rule, active = well fitted curve in the direction sought with a large enough effect; inconclusive = small, poorly fitted or top-dose-only effect, or another doubt; inactive = no such curve, though single readings can be large; an effect the other way counts as inactive or inconclusive.
Tests used:
[1] = target: alpha-glucosidase (Oryza sativa, rice) (UniProt Q653V4); assay: Counterscreen for Glucocerebrosidase Inhibitors: qHTS Assay for Rice alpha-Glucosidase at pH 5.0 (AID 997)
In short: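 Rice alpha-glucosidase (4 nM final) with 400 uM 4-methylumbelliferyl-alpha-D-glucopyranoside in citrate buffer pH 5.0, 20 min at room temperature, stopped at pH 10; fluorescence 365/440 nm, compounds 0.7 nM–77 uM, AC50 from Hill fits.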

[2] = target: DNA repair nuclease/redox regulator APEX1 (Homo sapiens) (UniProt P27695); assay: qHTS Validation Assay for Inhibitors of the Human Apurinic/apyrimidinic Endonuclease 1 (APE1) (AID 1705; note: potency is the fitted concentration of half-maximal effect)
Chain of DNA repair nuclease/redox regulator APEX1 (Homo sapiens) (P27695 whole entry, looked up): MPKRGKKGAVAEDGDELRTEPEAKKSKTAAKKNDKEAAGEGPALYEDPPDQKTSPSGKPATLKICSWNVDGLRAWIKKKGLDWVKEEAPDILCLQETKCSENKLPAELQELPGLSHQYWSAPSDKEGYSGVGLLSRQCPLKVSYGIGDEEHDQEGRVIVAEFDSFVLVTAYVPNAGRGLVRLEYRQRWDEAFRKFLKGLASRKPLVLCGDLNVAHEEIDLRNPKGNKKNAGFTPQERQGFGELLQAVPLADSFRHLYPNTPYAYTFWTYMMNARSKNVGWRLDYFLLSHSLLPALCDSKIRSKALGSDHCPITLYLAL
In short: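 Substrate: 50 nM final fluorophore/quencher THF-abasic duplex. Enzyme preincubated with compounds 15 min, RT. Progress derived from fluorescence difference, third minus first kinetic read.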

[3] = Counterscreen for APE1 Inhibitors: Fluorescent Dye Displacement Validation Assay (AID 1707)
In short: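 Assay buffer: Tris-HCl pH7.5 with 50mM NaCl, 2 mM MgCl2, 0.01% Tween-20. Dye 250 nM, duplex 50 nM final. Readout: decrease in ThO endpoint fluorescence, 480 nm excitation, 540 nm emission.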

[4] = qHTS for differential inhibitors of proliferation of Plasmodium falciparum line 7G8 (AID 1815);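 note: parasite growth measured after three days of incubation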; note: potency is the fitted concentration of half-maximal effect
[5] = qHTS for differential inhibitors of proliferation of Plasmodium falciparum line GB4 (AID 1816); details: Potency: Plasmodium falciparum GB4 proliferation inhibition;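 note: parasite growth measured after 72 h incubation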; note: potency is the fitted concentration of half-maximal effect
[6] = qHTS for differential inhibitors of proliferation of Plasmodium falciparum line 3D7 (AID 1876); note: potency is the fitted concentration of half-maximal effect
[7] = qHTS for differential inhibitors of proliferation of Plasmodium falciparum line D10 (AID 1877);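 note: parasites grown with compound for 72 h before DNA staining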; note: potency is the fitted concentration of half-maximal effect
[8] = qHTS for differential inhibitors of proliferation of Plasmodium falciparum line Dd2 (AID 1882); details: Potency: Plasmodium falciparum Dd2 proliferation inhibition; note: nearly all actives have a fitted effect of over 65% in size; note: potency is the fitted concentration of half-maximal effect
In short: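 Dd2-infected erythrocytes (0.3% parasitemia, 2.5% hematocrit final) incubated with compound 72 h at 37 C, 5% CO2; lysed with saponin/Triton buffer containing SYBR Green I, incubated overnight in the dark, then read by fluorescence (485/535 nm). Normalized to 0.29 uM artemisinin and DMSO.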

[9] = qHTS for differential inhibitors of proliferation of Plasmodium falciparum line W2 (AID 1883); details: Potency: Plasmodium falciparum W2 proliferation inhibition;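 note: parasites grown with compound for 72 h before lysis and staining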; note: potency is the fitted concentration of half-maximal effect
[10] = qHTS for differential inhibitors of proliferation of Plasmodium falciparum line HB3 (AID 1886); details: Potency: Plasmodium falciparum HB3 proliferation inhibition;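 note: parasites grown with compound for 72 h before SYBR Green readout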; note: potency is the fitted concentration of half-maximal effect
[11] = target: ATP-dependent DNA helicase Q1 (Homo sapiens) (UniProt P46063); assay: qHTS Validation Assay for Inhibitors of RecQ-Like Dna Helicase 1 (RECQ1) (AID 2353)
Chain of ATP-dependent DNA helicase Q1 (Homo sapiens) (P46063 whole entry, looked up): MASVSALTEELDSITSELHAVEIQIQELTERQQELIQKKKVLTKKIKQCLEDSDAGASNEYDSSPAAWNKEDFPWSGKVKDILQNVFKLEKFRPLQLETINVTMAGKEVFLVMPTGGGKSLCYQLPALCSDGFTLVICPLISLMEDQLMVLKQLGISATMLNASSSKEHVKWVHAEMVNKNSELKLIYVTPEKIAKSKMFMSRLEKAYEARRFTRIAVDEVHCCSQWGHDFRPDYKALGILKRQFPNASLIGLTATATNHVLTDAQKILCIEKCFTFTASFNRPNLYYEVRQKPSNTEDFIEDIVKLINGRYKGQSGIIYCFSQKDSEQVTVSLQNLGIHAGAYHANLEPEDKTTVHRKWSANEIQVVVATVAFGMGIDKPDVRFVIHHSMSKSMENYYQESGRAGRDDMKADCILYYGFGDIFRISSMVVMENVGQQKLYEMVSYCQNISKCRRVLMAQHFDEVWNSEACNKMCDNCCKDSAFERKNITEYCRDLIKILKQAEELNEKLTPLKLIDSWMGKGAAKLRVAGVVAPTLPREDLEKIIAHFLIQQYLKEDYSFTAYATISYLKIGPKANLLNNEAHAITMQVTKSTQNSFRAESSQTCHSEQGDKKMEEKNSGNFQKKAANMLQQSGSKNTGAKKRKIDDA
In short: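 50 nM RECQ1T1 preincubated 15 min with compound in Tris pH 8.0 buffer with MgCl2, DTT, Tween-20 and 2.5 ug/ml poly(dI-dC); started with 200 nM TAMRA/BHQ-2 forked duplex and 2 mM ATP. Unwinding read as fluorescence (525/598 nm), two reads 2 h apart.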

[12] = qHTS Assay for Modulators of Human Peripheral Myelin Protein 22 (PMP22) Expression/Activity (AID 1967; active = well fitted curve in the direction sought with a large enough effect in the signal ratio; the % refers to the signal ratio)
In short: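 Engineered MSC80 cells, Pmp22-promoter green and EF-alpha red luciferase reporters; 24h compound treatment at 37 °C. Concentration-response fits on green, red and ratio signals, each overlap-corrected, with %Activity normalized to untreated wells.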

[13] = target: Ferritin light chain (Equus caballus) (UniProt P02791); assay: qHTS Validation Assay for Identification of Novel General Anesthetics (AID 2323); note: series mostly up to about 77 µM
Chain of Ferritin light chain (Equus caballus) (P02791 2-175 limits assumed): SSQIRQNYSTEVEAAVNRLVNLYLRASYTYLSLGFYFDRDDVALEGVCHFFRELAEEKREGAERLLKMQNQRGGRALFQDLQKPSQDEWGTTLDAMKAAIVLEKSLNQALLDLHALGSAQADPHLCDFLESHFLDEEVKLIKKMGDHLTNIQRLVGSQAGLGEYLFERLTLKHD
In short: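 Normalized fluorescence response, scaled between free 1-AMA and 1-AMA/apoferritin complex, fitted to a four-parameter Hill equation for concentration-effect values. Binding mix: 10 uM horse-spleen apoferritin, 50% saturated 1-AMA in PBS; read 380/535 nm after 10 min.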

[14] = target: RecQ-like DNA helicase BLM (Homo sapiens) (UniProt P54132); assay: qHTS Validation Assay for Inhibitors of Bloom's syndrome helicase (BLM) (AID 2364)
Chain of RecQ-like DNA helicase BLM (Homo sapiens) (P54132 whole entry, looked up): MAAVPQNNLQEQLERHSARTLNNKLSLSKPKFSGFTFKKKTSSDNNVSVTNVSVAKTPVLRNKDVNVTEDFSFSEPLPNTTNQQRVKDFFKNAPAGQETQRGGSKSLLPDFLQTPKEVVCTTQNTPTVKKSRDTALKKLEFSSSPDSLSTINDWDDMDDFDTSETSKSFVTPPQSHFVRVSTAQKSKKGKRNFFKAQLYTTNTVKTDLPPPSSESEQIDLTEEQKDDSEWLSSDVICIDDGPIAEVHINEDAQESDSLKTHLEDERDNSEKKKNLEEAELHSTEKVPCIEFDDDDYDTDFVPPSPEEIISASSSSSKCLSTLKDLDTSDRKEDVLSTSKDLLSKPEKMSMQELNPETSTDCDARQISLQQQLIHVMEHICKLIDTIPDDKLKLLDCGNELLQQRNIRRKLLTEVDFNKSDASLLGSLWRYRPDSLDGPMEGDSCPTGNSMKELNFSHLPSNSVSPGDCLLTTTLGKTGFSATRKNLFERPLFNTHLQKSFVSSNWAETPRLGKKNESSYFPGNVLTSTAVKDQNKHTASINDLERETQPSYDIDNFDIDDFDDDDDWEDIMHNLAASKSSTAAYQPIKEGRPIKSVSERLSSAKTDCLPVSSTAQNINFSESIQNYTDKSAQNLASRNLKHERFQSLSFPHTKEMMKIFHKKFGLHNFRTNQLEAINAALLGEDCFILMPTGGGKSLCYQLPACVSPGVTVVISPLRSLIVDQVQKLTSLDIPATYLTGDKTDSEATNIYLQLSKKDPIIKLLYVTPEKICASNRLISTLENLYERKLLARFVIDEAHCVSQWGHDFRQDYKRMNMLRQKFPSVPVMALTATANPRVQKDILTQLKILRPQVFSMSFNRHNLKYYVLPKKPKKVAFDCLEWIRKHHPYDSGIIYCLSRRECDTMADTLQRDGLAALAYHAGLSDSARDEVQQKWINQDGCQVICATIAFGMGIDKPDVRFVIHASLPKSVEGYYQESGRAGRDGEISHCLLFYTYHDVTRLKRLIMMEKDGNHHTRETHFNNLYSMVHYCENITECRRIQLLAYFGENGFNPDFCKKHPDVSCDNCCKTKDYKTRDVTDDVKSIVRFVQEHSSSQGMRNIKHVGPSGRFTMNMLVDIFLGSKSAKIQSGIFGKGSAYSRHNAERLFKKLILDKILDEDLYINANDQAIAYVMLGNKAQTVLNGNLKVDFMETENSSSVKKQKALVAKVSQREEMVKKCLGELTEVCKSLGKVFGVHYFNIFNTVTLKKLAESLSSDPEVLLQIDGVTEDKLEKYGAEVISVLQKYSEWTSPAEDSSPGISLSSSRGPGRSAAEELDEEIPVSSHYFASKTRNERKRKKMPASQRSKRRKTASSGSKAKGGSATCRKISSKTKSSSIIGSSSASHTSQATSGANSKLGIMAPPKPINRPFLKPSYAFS
In short: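 Forked 20-bp duplex substrate (200 nM, TAMRA/BHQ-2) plus 2 mM ATP added after 15 min compound preincubation with 50 nM enzyme, pH 8.0, poly(dI-dC) 2.5 ug/ml. Strand separation followed by fluorescence (525/598 nm) over 2 h, normalized to enzyme-free and DMSO controls.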

[15] = target: Endonuclease 4 (Escherichia coli (strain K12)) (UniProt P0A6C1); assay: Counterscreen for APE1 Inhibitors: qHTS Validation Assay for Inhibitors of Endonuclease IV (AID 1708)
In short: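 qHTS concentration-response format; LOPAC1280 tested under APE1-screen conditions. 2 nM enzyme, 15 min compound preincubation at RT, then 50 nM TAMRA/BHQ-2 abasic substrate; kinetic fluorescence read, three reads at 60 s intervals.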

Measured: Potency

Nc1ncnc2c1c(-c1ccc(Oc3ccccc3)cc1)cn2C1CCCC1
active: [4] 4.47 µM | [5] 2.51 µM | [6] 10 µM | [7] 12.6 µM | [8] 7.94 µM | [9] 3.55 µM | [10] 12.6 µM
inactive: [1] | [2] | [3] | [11]

O=C(N[C@@H](Cc1ccccc1)C(=O)CCl)OCc1ccccc1
inactive: [1] | [2] | [3] | [11]
active: [4] 8.91 µM | [5] 10 µM | [6] 11.2 µM | [8] 11.2 µM | [9] 8.91 µM | [10] 14.1 µM

NC(=O)c1cc[n+](CC2=C(C(=O)O)N3C(=O)[C@@H](NC(=O)[C@@H](c4ccccc4)S(=O)(=O)[O-])[C@H]3SC2)cc1
inactive: [3] | [4] | [5] | [6] | [7] | [8] | [10] | [12] | [13] | [11] | [14]
active: [2] 14.1 µM

CCC1(O)CC2CN(CCc3c([nH]c4ccccc34)[C@@](C(=O)OC)(c3cc4c(cc3OC)N(C)C3[C@]45CCN4CC=C[C@@](CC)([C@@H](OC(C)=O)[C@]3(O)C(=O)OC)[C@H]45)C2)C1 (stereo partly specified)
active: [4] 1.12 µM | [5] 2.51 µM | [6] 0.631 µM | [7] 5.01 µM | [8] 0.398 µM | [9] 0.794 µM | [10] 2.82 µM
inactive: [3] | [15] | [13] | [11]

O=C1Cc2c([nH]c3ccc(Br)cc23)-c2ccccc2N1
active: [4] 8.91 µM | [5] 10 µM | [6] 11.2 µM | [7] 11.2 µM | [9] 10 µM | [10] 12.6 µM
inactive: [1] | [2] | [3] | [13] | [11]

CCCCCCCCCC[Si](C)(C)CCC(=O)NC(Cc1ccc(C)cc1)c1ccccc1 (stereo unspecified)
inactive: [2] | [3] | [15] | [11]

CCCCC[C@H](CC(=O)NO)C(=O)N[C@H](C(=O)N1CCC[C@H]1CO)C(C)C
active: [4] 2.24 µM | [5] 2 µM | [6] 1.78 µM | [7] 1.58 µM | [9] 2.51 µM | [10] 2.82 µM
inactive: [3] | [15] | [13] | [14]

COc1ccc2c(c1)CCC1C2CC[C@@]2(C)C1CC[C@@H]2NCCCCCCN1C(=O)C=CC1=O (stereo partly specified)
inactive: [3] | [15] | [4] | [5] | [6] | [7] | [8] | [9] | [10] | [12] | [13] | [11] | [14]

N=C(N)SCCN
inactive: [1] | [3] | [15] | [8] | [12] | [11] | [14]

O=C(O)C1CCNCC1
inactive: [1] | [2] | [3] | [8] | [13] | [11] | [14]

NCC(O)c1ccc(O)c(O)c1 (stereo unspecified)
inactive: [2] | [3] | [15] | [8] | [11]
active: [9] 11.2 µM

CCCCCCCC/C=C\CCCCCCCC(=O)NCCc1ccc(O)c(O)c1
inactive: [1] | [2] | [11]
active: [4] 7.08 µM | [5] 11.2 µM | [6] 8.91 µM | [8] 8.91 µM | [9] 7.94 µM | [10] 12.6 µM

O=c1oc(Cl)c(Cl)c2ccccc12
inactive: [1] | [2] | [3] | [5] | [6] | [7] | [8] | [10] | [11]

O=C1Nc2ccc(I)cc2/C1=C/c1cc(Br)c(O)c(Br)c1
inactive: [1] | [3] | [15] | [11]
active: [4] 8.91 µM | [5] 14.1 µM | [6] 14.1 µM | [9] 15.8 µM | [10] 10 µM

Cc1ccccc1/C=C/C1=NCCN1
inactive: [2] | [3] | [13] | [11] | [14]
active: [4] 8.91 µM | [5] 11.2 µM | [9] 12.6 µM | [10] 12.6 µM

N=C(N)c1ccc(N)cc1
active: [9] 14.1 µM
inactive: [1] | [3] | [15] | [4] | [6] | [7] | [8] | [10] | [12] | [13] | [11] | [14]

CNc1ncnc2c1ncn2[C@H]1C[C@H](OP(=O)(O)O)[C@@H](COP(=O)(O)O)O1
inactive: [2] | [3] | [4] | [5] | [6] | [7] | [8] | [9] | [10] | [12] | [13] | [11]

NC(=Nc1ccccc1)NC(=O)c1nc(Cl)c(N)nc1N
active: [4] 8.91 µM | [5] 12.6 µM | [6] 3.55 µM | [7] 8.91 µM | [9] 7.08 µM | [10] 7.94 µM
inactive: [1] | [3] | [8] | [13] | [14]

S=C(S)N1CCCC1
inactive: [1] | [2] | [3] | [15] | [13] | [11] | [14]

CC(=O)[C@H]1CCC2C3CC=C4C[C@@H](OS(=O)(=O)O)CC[C@]4(C)C3CC[C@@]21C (stereo partly specified)
inactive: [3] | [15] | [4] | [5] | [6] | [7] | [8] | [9] | [10] | [13] | [14]

NC1(C(=O)O)CCCCC1
inactive: [1] | [2] | [3] | [4] | [5] | [6] | [7] | [8] | [9] | [10] | [12] | [13] | [11]

Nc1nc2ccc(Cl)cc2c2nc(-c3ccco3)nn12
inactive: [1] | [2] | [3] | [15] | [11] | [14]
